Laboratory results reported in PubChem BioAssay AID504408 (Broad Institute, 2011).
Out of some 300,000 compounds screened, about 5,200 (1.7%) were called active. Only a selection was taken, and actives are over-represented in it overall. Unmarked numbers belong to inactive results.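 The calls were made as follows: active = mean replicate activation of at least 50% with a set share of replicates each reaching 50%; inconclusive = only one of those two conditions met; inactive = mean below 50% and too few replicates reaching it.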

Assay: HSF-1 activators, primary screen, NIH3T3-HGL cells, MG132 stress, luminescence, single point (AID 504408);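 also: 0% = median of the neutral control wells and 100% = twice that signal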
Conditions: NIH3T3-HGL HSF-1 luciferase reporter, MG132, 8 h; at 9 µM; stronger effect = higher value; 100% = twice DMSO control signal

Question: With `Cc1csc(NC(=S)Nc2cccc(Cl)c2)n1` as the molecule, how does the activation read?
Answer: 58.4% (active)

Question: Which activation does the source give for `CCOC(=O)N1CCN(C(=O)c2ccc3c(c2)N(Cc2ccc(C)cc2)CCS3)CC1` here?
Answer: 9.82%

Question: With `COc1cccc(/C=C/c2ccc3ccccc3n2)c1OC(C)=O` as the molecule, how does the activation read?
Answer: -16.6%

Question: With `O=C(NCCS(=O)(=O)NCc1ccc(F)cc1)c1ccccc1` as the molecule, how does the activation read?
Answer: 2.75%

Question: With `C=CS(=O)c1sc(Cl)c(N2CCOCC2)c1[N+](=O)[O-]` (configuration not stated) as the molecule, how does the activation read?
Answer: 103% (active)

Question: With `CCc1noc(C)c1C(=O)Oc1ccc(N(C)S(=O)(=O)c2ccc(C)c(C)c2)cc1` as the molecule, how does the activation read?
Answer: -16.6%

Question: For `Cc1ccc(NNC(=O)c2cccs2)cc1Cl`, which activation is on record?
Answer: 69.2% (active)

Question: For `CCCn1c(SCC(=O)c2ccc3c(c2)OCCO3)nnc1C(C)C`, which activation is on record?
Answer: 62.4% (active)

Question: Which activation does the source give for `CN(/N=C/c1ccccc1)C(=S)c1ccccc1` here?
Answer: 9.01%

Question: For `O=C(NCc1ccc2c(c1)OCO2)c1c(O)nc2sccn2c1=O`, which activation is on record?
Answer: 14.5%

Question: For `CCN(CC(=O)Nc1cc(Cl)ccc1C)C(=O)CN1C(=O)NC2(CCCC2)C1=O`, which activation is on record?
Answer: -8.94%

Question: With `N#C/C(=C(\O)C(F)(F)F)c1nnc2n1CCCCC2` as the molecule, how does the activation read?
Answer: 55.4% (active)

Question: For `CCOc1ccc(CC(=O)NCCS(=O)(=O)N2CCN(c3ccccc3)CC2)cc1`, which activation is on record?
Answer: 3.03%

Question: With `CC1(C)CCSC(/C=C/c2ccccc2)=N1` as the molecule, how does the activation read?
Answer: 172% (active)

Question: For `Cc1ccc2nc(SCC(=O)N3CCN(c4ccccc4)CC3)nc(=O)n2c1`, which activation is on record?
Answer: -13.7%

Question: For `C/C(=N\NC(=S)Nc1ccc(C)cc1)c1cc2ccccc2o1`, which activation is on record?
Answer: 7.68%

Question: For `CCOC(=O)C1=C(C)N=c2s/c(=C\C(=O)OC)c(=O)n2C1c1ccc(OC)cc1` (configuration not stated), which activation is on record?
Answer: 61.6% (active)

Question: For `Cc1ccc(-c2cc(C(=O)NC3CCN(Cc4ccccc4)CC3)c3ccccc3n2)cc1`, which activation is on record?
Answer: 11.6%

Question: With `S=C(Nc1cccc(Cl)c1)Nc1ccc2cn[nH]c2c1` as the molecule, how does the activation read?
Answer: 20.2%

Question: Which activation does the source give for `Cc1ccc(CC2S/C(=C(/C#N)C(=O)N3CCOCC3)N(c3ccccc3)C2=O)cc1` (configuration not stated) here?
Answer: 19.9%

Question: For `O=C(NCCN1CCCC(O)C1)c1cc(COc2c(F)cccc2F)on1` (configuration not stated), which activation is on record?
Answer: -5.99%

Question: Which activation does the source give for `O=S(=O)(NCCCc1ccccc1)c1ccc(Br)cc1` here?
Answer: 11.6%

Question: For `O=C1c2ccccc2C(=O)N1CCOc1ccc(F)cc1`, which activation is on record?
Answer: 43.4%

Question: With `Cc1ccc(NC(=S)NCCc2ccc(Cl)cc2)c(C)c1` as the molecule, how does the activation read?
Answer: 21.9%

Question: For `COCCN(C(=O)COC(=O)Cc1cccc(OC)c1)c1c(N)n(Cc2ccccc2)c(=O)[nH]c1=O`, which activation is on record?
Answer: 2.54%

Question: With `COc1ccccc1C(=O)NCCC(=O)NC(C)CCc1ccccc1` (configuration not stated) as the molecule, how does the activation read?
Answer: 0.822%

Question: For `O=C(O)CN1CCN(C(c2ccccc2)c2ccccc2)CC1`, which activation is on record?
Answer: -26.6%
